Sampled rows, rich in hits. Any-hit rate of the full collection: about 1.4%.
AmpC no deterg: inhibitors of E. coli AmpC beta-lactamase without detergent; Potency, µM (titrated, usually from 57.1 µM), for the others: at the highest dose activity change, negative = inhibition, most hits filed as inhibitors; 330,000 tested, 0.52% active; P00811; AmpC nitrocefin hydrolysis, absorbance 480 nm, 0.0001% Triton;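 further: potency means the concentration at half of the fitted maximal effect; plate controls were no compound for no effect and no enzyme for full effect; nearly all actives have a fitted effect of over 20% in size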
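AmpC (5.3 nM in the dispensed reagent) in 20 mM phosphate pH 7.0 with 0.01% (detergent screen) or 0.0001% Triton X-100 was preincubated with compounds for 15 min at room temperature. Nitrocefin was then added from an 800 uM solution, and hydrolysis was followed at 480 nm.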
AmpC detergent: AmpC beta-lactamase inhibition with detergent present | P00811 | AmpC hydrolysis of nitrocefin, absorbance 480 nm, 0.01% Triton | Potency, µM (titrated, usually from 114 µM), for the others: top-dose activity change, negative = inhibition, most hits filed as inhibitors | 370,000 tested, 0.041% active | AID 485294;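 further: potency means the concentration at half of the fitted maximal effect; 0% = no-compound wells and -100% = no-enzyme wells; nearly all actives have a fitted effect of over 25% in size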
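AmpC (5.3 nM in the dispensed reagent) in 20 mM phosphate pH 7.0 with 0.01% (detergent screen) or 0.0001% Triton X-100 was preincubated with compounds for 15 min at room temperature. Nitrocefin was then added from an 800 uM solution, and hydrolysis was followed at 480 nm.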
SARS PLpro yeast-1: SARS-CoV PLP inhibition in yeast; S. cerevisiae expressing SARS-CoV PLpro, growth rescue; Potency, µM (top dose mostly 32.9 µM), without a hit: at the top dose activity, positive = growth rescue, hits mostly activators; 330,000 tested, 0.19% active; calls by dose curve; further: potency means the concentration at half of the fitted maximal effect; 0% is about no effect; nearly all actives have a fitted effect of over 55% in size
FBPA Giardia inh: blocks Giardia fructose-bisphosphate aldolase activity. A8B2U2. purified Giardia FBPA. Potency, µM (titrated, usually from 59.6 µM), inactives show at the top dose activity, negative = inhibition, most hits filed as inhibitors. 290,000 tested, 0.71% active. AID 2451; further: potency means the concentration at half of the fitted maximal effect; on the % scale 0 is the no-effect control and ±100 the full control effect; nearly all actives have a fitted effect of over 55% in size
Target sequence (A8B2U2 whole entry, looked up): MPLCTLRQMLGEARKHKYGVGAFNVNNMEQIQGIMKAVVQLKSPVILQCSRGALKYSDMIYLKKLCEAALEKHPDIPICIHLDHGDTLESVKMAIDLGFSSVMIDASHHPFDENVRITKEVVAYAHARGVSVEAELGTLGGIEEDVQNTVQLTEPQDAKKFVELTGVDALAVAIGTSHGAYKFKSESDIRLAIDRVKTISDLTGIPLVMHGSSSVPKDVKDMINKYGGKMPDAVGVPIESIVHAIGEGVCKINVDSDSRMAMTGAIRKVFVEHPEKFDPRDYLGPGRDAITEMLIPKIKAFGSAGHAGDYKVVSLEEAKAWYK
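40 nM FBPA preincubated 10 min at RT with compound (up to 57.5 uM final), then substrate plus GAPDH/TPI/NAD/arsenate coupling and diaphorase/resazurin added. Fluorescence read after 20 min at RT, 525/598 nm.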
NS1 inh: influenza NS1 inhibition. Potency, µM (top dose mostly 46.1 µM), without a hit: at the top dose activity, positive = more growth. 270,000 tested, 0.4% active; calls by dose curve; further: potency means the concentration at half of the fitted maximal effect; actives are rising curves; nearly all actives have a fitted effect of over 50% in size
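S. cerevisiae expressing influenza A NS1, grown in glucose, washed, then diluted 1:100 into pH 6.0 -URA galactose medium with 23 nl compound. Growth recovery read as OD600; NS1-free strain serves as control.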
SARS PLpro yeast-2: Validates SARS-CoV PLpro inhibitor hits in yeast; shares compounds with SARS PLpro yeast-1; yeast expressing SARS-CoV PLpro, growth phenotype rescue; calls only; 1,000 tested, 19% active; call rule not given here
Numbers without * were called inactive; i = inactive; ? = inconclusive; · = no result given; + = active, no number. Unless noted, the call rests on the fitted dose curve; in most records, active means well fitted curve in the direction sought with a large enough effect; inconclusive means small, poorly fitted or top-dose-only effect, or another doubt; inactive means no such curve, though single readings can be large; an effect the other way counts as inactive or inconclusive.

SMILES	AmpC no deterg	AmpC detergent	SARS PLpro yeast-1	FBPA Giardia inh	NS1 inh	SARS PLpro yeast-2
CC(CNC(=O)c1cnn(-c2ccc(F)cc2)c1-n1cccc1)c1ccccc1 (stereo not given)	·	-8%	·	·	·	·
Cc1cc(/C=N/NC(N)=S)c(C)n1-c1ccc(Cl)c(Cl)c1	?	-2%	?	?	23%	i
Cc1ccc(C)c(S(=O)(=O)N2CCCOC2CNC(=O)C(=O)NCCCn2ccnc2)c1 (stereo not given)	-4%	-6%	16%	4%	-3%	·
CCOC(=O)c1sc(NC(=O)CSc2n[nH]c(C)n2)nc1C	-8%	4%	-1%	-5%	-7%	·
Cc1ccc(-n2nc3c(N4CCC(C(=O)NCc5ccc(C)o5)CC4)nnc(C)c3c2C)cc1	160%	2%	?	8%	9%	i
CN(C)c1ccc(CNC(=O)CCNS(=O)(=O)c2cc(Br)cnc2N)cc1	-9%	6%	2%	·	9%	·
COc1ccccc1N1CCN(C2CCCN(C(=O)c3cc(C4CC4)on3)C2)CC1 (stereo not given)	47%	?	10%	-4%	0%	·
NC(=O)c1cc(C(=O)c2ccc(Cl)cc2)c[nH]1	-15%	7%	-2%	0%	-1%	·
CC(C)(C)n1ncc(Oc2ccccc2[N+](=O)[O-])c(Cl)c1=O	-23%	-10%	?	-1%	-24%	i
COc1ccccc1Nc1nc(N)nc(CSC(=S)N2CCC(C)CC2)n1	-15%	0%	16µM*	0%	?	i
Oc1ccc(/C=N/Nc2ncc(Br)cn2)c(O)c1	-49%	-4%	?	0%	-4%	i
O=C(Nc1cccc(S(=O)(=O)N2CCCCC2)c1)c1ccccn1	-11%	4%	-4%	-12%	·	·
CCOc1ccc(NC(=O)CN(C)C(=O)c2c(C)nn(-c3ccc(F)cc3)c2Cl)cc1OCC	62%	-12%	?	·	·	i
COc1ccc(N2CCN(C3CCCN(C(=O)C4=C(C)OCCO4)C3)CC2)cc1 (stereo not given)	10%	?	?	·	5%	i
Cc1ccc(C(=O)NCC(=O)OCCCOC(=O)CNC(=O)c2ccc(C)c(C)c2)cc1C	66%	?	-1%	·	·	·
Cc1cc2c(cc1S(=O)(=O)N1CCN(c3ccc(Cl)cc3)CC1)OCCN2C	-16%	-13%	0.89µM*	-13%	7%	i
Cn1cc(/C=N/n2cnc3scc(-c4ccccc4)c3c2=O)c2ccccc21	-11%	-7%	?	0%	13%	+
O=S(=O)(Cc1cnc(Cl)s1)c1ccccc1	-8%	1%	13µM*	8%	1%	i
Cc1ccc(C2(C)NC(=O)N(CC(=O)NCc3cccs3)C2=O)cc1 (stereo not given)	1%	15%	?	1%	21%	i
O=C1NC(=O)C(Cc2c[nH]c3ccccc23)N1 (stereo not given)	25%	?	0%	4%	-1%	·
COc1ccc(CCN2CC(C(=O)NCc3cc(C(C)C)no3)CCC2=O)cc1 (stereo not given)	50%	-1%	-7%	-8%	-16%	·
CC(C)NC(=O)CN1C(=O)NC(CCc2ccccc2)C1=O (stereo not given)	-8%	?	3.5µM*	0%	14%	i
C[C@@H]1CN([C@H](C)CO)C(=O)c2cc(NS(=O)(=O)c3cn(C)cn3)ccc2O[C@H]1CN(C)C(=O)Nc1ccccc1	-22%	·	?	·	·	i
O=C(N/N=C/c1sc2ccccc2c1O)c1ccccc1	-19%	-1%	4µM*	?	-43%	i
CCCCNC(=S)NNC(=O)c1cccnc1	-35%	-1%	19%	-9%	7%	·
SMILES	AmpC no deterg	AmpC detergent	SARS PLpro yeast-1	FBPA Giardia inh	NS1 inh	SARS PLpro yeast-2
CCc1nn(C(C)C(=O)NCCc2ccc(OC)c(OC)c2)c(=O)c2cc3occc3n12 (stereo not given)	0%	?	0%	4%	-16%	·
c1ccc2c(c1)CC1(CCCCC1)n1nnnc1-2	-12%	-14%	14µM*	-2%	-5%	i
Cc1ccc(SCCCCN2C(=O)NC(C)(C)C2=O)cc1	32%	-14%	?	0%	-5%	i
CCOC(=O)N1CCN(C(=O)CCCCCn2c(=S)[nH]c3ccsc3c2=O)CC1	-12%	2%	0%	?	·	·
O=C(O)CCc1ccc(-c2ccc(F)cc2)n1CC(=O)O	-22%	2%	9%	10%	11%	·
Cn1c(=O)c2c(nc(NCCCO)n2CCc2ccccc2)n(C)c1=O	-18%	?	-6%	-7%	-6%	·
Nc1c2c(nc3sc4c(c13)CCCCC4)CCCCC2	-26%	0%	-23%	0%	-39%	·
Cc1cccc(NC(=S)NC2CCCC2)c1	-7%	8%	?	-5%	10%	+
CS(=O)(=O)N(CC(=O)NN=C1CCCCCC1)c1ccc(Oc2ccccc2)cc1	-21%	10%	-2%	-2%	·	·
O=C(O)COc1ccccc1/C=N/NC(=O)CNC(=O)c1ccco1	-12%	1%	0.4µM*	·	15%	i
Cn1c(NCCCN2CCOCC2)nc2c1c(=O)n(Cc1ccc(Cl)cc1)c(=O)n2C	140%	-4%	1%	1%	9%	·
COCCCNS(=O)(=O)c1ccccc1	-9%	?	3%	1%	?	·
COc1cc(C(=O)NCC(c2ccc(N(C)C)cc2)N2CCCC2)cc(OC)c1OC (stereo not given)	·	-6%	·	·	·	·
c1ccc(N2CCN(CCc3nnc4n3CCCCC4)CC2)cc1	1%	-17%	?	2%	-12%	i
COc1ccc(N=C(N)N=C(N)N)c(OC)c1	-28%	-7%	9%	8%	-7%	·
Cn1ncc(Cl)c1C(=O)N/N=C/c1cc2c(cc1[N+](=O)[O-])OCO2	-9%	7%	12%	-7%	-1%	·
Cc1cccc(CCNC(=O)C2CCN(S(=O)(=O)c3c(C)nn(C)c3C)CC2)c1	35%	?	3%	6%	-10%	·
CCOC(=O)CSc1nc2ccccc2c(=O)n1C1CCCC1	-4%	-10%	-9%	0%	-63%	·
O=C(CSc1nncn1-c1ccccn1)Nc1ccccc1Cl	-8%	-8%	-5%	-3%	-6%	·
Cc1ccc(N=Cc2cccc(O)c2O)c(C)c1	-51%	0%	-15%	?	-57%	·
Cc1cccc(Oc2ccccc2NS(=O)(=O)c2ccc(CCC(=O)O)cc2)c1	-52%	-9%	2.2µM*	·	·	i
